# Source: ChEMBL document CHEMBL2218924, “A broad activity screen in support of a chemogenomic map for kinase signalling research and drug discovery” (Biochem J, 2013)
# Target: Calcium/calmodulin-dependent protein kinase type 1 (Homo sapiens) (UniProt Q14012)
# Settings: at 1 µM
# Sequence of Calcium/calmodulin-dependent protein kinase type 1 (Homo sapiens) (Q14012 whole entry, looked up): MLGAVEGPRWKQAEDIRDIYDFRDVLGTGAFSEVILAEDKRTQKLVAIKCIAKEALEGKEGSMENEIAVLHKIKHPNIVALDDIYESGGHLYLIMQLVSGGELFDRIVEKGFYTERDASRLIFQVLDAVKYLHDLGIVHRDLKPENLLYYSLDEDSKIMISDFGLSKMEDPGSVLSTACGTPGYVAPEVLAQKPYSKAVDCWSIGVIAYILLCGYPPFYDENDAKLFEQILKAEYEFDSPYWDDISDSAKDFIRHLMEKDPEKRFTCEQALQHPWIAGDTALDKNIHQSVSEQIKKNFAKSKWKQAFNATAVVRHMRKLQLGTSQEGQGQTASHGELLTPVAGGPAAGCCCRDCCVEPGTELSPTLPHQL
row,Compound,residual activity [%]
1,O=C1NC(=O)c2c1c1c3ccccc3[nH]c1c1[nH]c3cc(Br)ccc3c21,89
2,NC(=O)c1ccc2[nH]c(-c3ccc(Oc4ccc(Cl)cc4)cc3)nc2c1,94
3,Cc1cncc2cccc(S(=O)(=O)N3CCCN(C(=O)CN)C[C@H]3C)c12,97
4,CCN(CC)CCCCN1c2ccccc2Oc2ccc(Cl)cc21,107
5,COc1ccc(CNc2nc(N(CCO)CCO)nc3c2ncn3C(C)C)cc1,85
6,Cc1ccc(S(=O)(=O)/C=C/C#N)cc1,95
7,CO[C@H]1C[C@@H]2CC[C@@H](C)[C@@](O)(O2)C(=O)C(=O)N2CCCC[C@H]2C(=O)O[C@H]([C@H](C)C[C@@H]2CC[C@@H](O)[C@H](OC)C2)CC(=O)[C@H](C)/C=C(\C)[C@@H](O)[C@@H](OC)C(=O)[C@H](C)C[C@H](C)/C=C/C=C/C=C/1C,108
8,CO[C@H]1[C@@H](OC)C[C@H](C)[C@@H](OC)C2=CC(=O)C=C(NC(=O)/C(C)=C/C=C/[C@H](OC)[C@@H](OC(N)=O)/C(C)=C/[C@@H]1C)C2=O,115
9,CC[n+]1c(/C=C/N(C)c2ccccc2)n(-c2ccccc2)c2ccc(-c3nc4ccccc4s3)cc21,107
10,Cc1ccc(NC2=CC(=O)c3sc(C)nc3C2=O)cc1,92
11,Oc1ccc(-c2nc(-c3ccc(F)cc3)c(-c3ccncc3)[nH]2)cc1,111
12,Nc1n[nH]c2nnc(-c3c(-c4ccccc4)nn4ccccc34)cc12,101
13,CCOc1cc2ncnc(Nc3cccc(Br)c3)c2cc1OCC,107
14,N#Cc1cnc2cnc(NCc3cccnc3)cc2c1Nc1ccc(F)c(Cl)c1,42
15,CNc1cc2c(Nc3cccc(Br)c3)ncnc2cn1,95
16,Ic1cccc(CSc2nnc(-c3ccncc3)o2)c1,97
17,O=C1NC(=O)/C(=C/c2ccc3c(c2)OC(F)(F)O3)S1,86
18,CC(=O)c1ccc(N2CCOCC2)cc1O,108

row,Compound,residual activity [%]
1,CO[C@@H]1[C@H](N(C)C(=O)c2ccccc2)C[C@H]2O[C@]1(C)n1c3ccccc3c3c4c(c5c6ccccc6n2c5c31)C(=O)NC4,84
2,CC(C)n1cnc2c(NCc3ccccc3)nc(NCCCO)nc21,80
3,COc1cc2ncnc(Nc3ccc(Oc4ccccc4)cc3)c2cc1OC,102
4,O=C(Nc1cccc(Nc2cc(Nc3cccc(C(F)(F)F)c3)ncn2)c1)C1CC1,114
5,COc1ccc(OC)c2c(=S)c3ccccc3[nH]c12,96
6,Cn1nc2c3c(cccc31)C(=O)c1ccccc1-2,75
7,Nc1ccc2ncnc(NCCc3ccc(Oc4ccccc4)cc3)c2c1,107
8,CN(C)c1ccc(/C=C2\C(=O)Nc3ccccc32)cc1,122
9,O=C1Nc2cc(Br)ccc2/C1=C1/Nc2ccccc2/C1=N\O,59
10,Nc1nc(Nc2ccc(S(N)(=O)=O)cc2)nn1C(=S)Nc1c(F)cccc1F,66
11,N#C/C(=C(\N)Sc1ccc(N)cc1)c1ccccc1C(F)(F)F,83
12,COc1cc2ncnc(Nc3ccc(O)c(Br)c3)c2cc1OC,104
13,O=C1NC(=O)/C(=C\c2ccc3nccnc3c2)S1,109
14,Cc1nc2cc3nc(-c4cccs4)cnc3cc2n1C,109
15,COc1cc2ncnc(N3CCN(C(=O)Nc4ccc(Oc5ccccc5)cc4)CC3)c2cc1OC,104
16,Nc1cccc(-c2cc3c(Oc4cccc(O)c4)ncnc3[nH]2)c1,88
17,COc1cccc(-c2cc(=O)c3ccccc3o2)c1N,97

# Target: Calcium/calmodulin-dependent protein kinase type 1 (Homo sapiens) (UniProt Q14012)
# Settings: at 10 µM
row,Compound,residual activity [%]
1,O=C1NC(=O)c2c1c1c3ccccc3[nH]c1c1[nH]c3cc(Br)ccc3c21,70
2,NC(=O)c1ccc2[nH]c(-c3ccc(Oc4ccc(Cl)cc4)cc3)nc2c1,92
3,Cc1cncc2cccc(S(=O)(=O)N3CCCN(C(=O)CN)C[C@H]3C)c12,63
4,CCN(CC)CCCCN1c2ccccc2Oc2ccc(Cl)cc21,89
5,COc1ccc(CNc2nc(N(CCO)CCO)nc3c2ncn3C(C)C)cc1,55
6,Cc1ccc(S(=O)(=O)/C=C/C#N)cc1,77
7,CO[C@H]1C[C@@H]2CC[C@@H](C)[C@@](O)(O2)C(=O)C(=O)N2CCCC[C@H]2C(=O)O[C@H]([C@H](C)C[C@@H]2CC[C@@H](O)[C@H](OC)C2)CC(=O)[C@H](C)/C=C(\C)[C@@H](O)[C@@H](OC)C(=O)[C@H](C)C[C@H](C)/C=C/C=C/C=C/1C,84
8,CO[C@H]1[C@@H](OC)C[C@H](C)[C@@H](OC)C2=CC(=O)C=C(NC(=O)/C(C)=C/C=C/[C@H](OC)[C@@H](OC(N)=O)/C(C)=C/[C@@H]1C)C2=O,88
9,CC[n+]1c(/C=C/N(C)c2ccccc2)n(-c2ccccc2)c2ccc(-c3nc4ccccc4s3)cc21,26
10,Cc1ccc(NC2=CC(=O)c3sc(C)nc3C2=O)cc1,74
11,Oc1ccc(-c2nc(-c3ccc(F)cc3)c(-c3ccncc3)[nH]2)cc1,100
12,Nc1n[nH]c2nnc(-c3c(-c4ccccc4)nn4ccccc34)cc12,79
13,CCOc1cc2ncnc(Nc3cccc(Br)c3)c2cc1OCC,84
14,N#Cc1cnc2cnc(NCc3cccnc3)cc2c1Nc1ccc(F)c(Cl)c1,26
15,CNc1cc2c(Nc3cccc(Br)c3)ncnc2cn1,65
16,Ic1cccc(CSc2nnc(-c3ccncc3)o2)c1,79
17,O=C1NC(=O)/C(=C/c2ccc3c(c2)OC(F)(F)O3)S1,83
18,CC(=O)c1ccc(N2CCOCC2)cc1O,83

row,Compound,residual activity [%]
1,CO[C@@H]1[C@H](N(C)C(=O)c2ccccc2)C[C@H]2O[C@]1(C)n1c3ccccc3c3c4c(c5c6ccccc6n2c5c31)C(=O)NC4,29
2,CC(C)n1cnc2c(NCc3ccccc3)nc(NCCCO)nc21,68
3,COc1cc2ncnc(Nc3ccc(Oc4ccccc4)cc3)c2cc1OC,76
4,O=C(Nc1cccc(Nc2cc(Nc3cccc(C(F)(F)F)c3)ncn2)c1)C1CC1,57
5,COc1ccc(OC)c2c(=S)c3ccccc3[nH]c12,77
6,Cn1nc2c3c(cccc31)C(=O)c1ccccc1-2,74
7,Nc1ccc2ncnc(NCCc3ccc(Oc4ccccc4)cc3)c2c1,87
8,CN(C)c1ccc(/C=C2\C(=O)Nc3ccccc32)cc1,116
9,O=C1Nc2cc(Br)ccc2/C1=C1/Nc2ccccc2/C1=N\O,12
10,Nc1nc(Nc2ccc(S(N)(=O)=O)cc2)nn1C(=S)Nc1c(F)cccc1F,17
11,N#C/C(=C(\N)Sc1ccc(N)cc1)c1ccccc1C(F)(F)F,95
12,COc1cc2ncnc(Nc3ccc(O)c(Br)c3)c2cc1OC,61
13,O=C1NC(=O)/C(=C\c2ccc3nccnc3c2)S1,80
14,Cc1nc2cc3nc(-c4cccs4)cnc3cc2n1C,107
15,COc1cc2ncnc(N3CCN(C(=O)Nc4ccc(Oc5ccccc5)cc4)CC3)c2cc1OC,97
16,Nc1cccc(-c2cc3c(Oc4cccc(O)c4)ncnc3[nH]2)c1,66
17,COc1cccc(-c2cc(=O)c3ccccc3o2)c1N,82
